An excerpt weighted towards active compounds, which were near 11% of everything screened.
Pf growth 48h: inhibits P. falciparum growth in the first generation, 48 h. P. falciparum luciferase growth in erythrocytes, 48 h. Potency, µM (titrated, usually from 28.7 µM), actives largely listed as inhibitors. hit rate 5.9% among 310,000. AID 504832
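In quantitative HTS format, infected erythrocytes bearing luciferase-reporter parasites were treated for a single generation at 37 C. Luminescence after adding detection reagent served as the growth measure.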
HCV inhibitor: HCV inhibition; hit rate 3.4% among 340,000; Huh7.5.1 HCVcc-Cre infection, luciferase reporter, 44 h; AID 651820; Potency, µM (series often up to 41.8 µM), usual class: inhibitors
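Seed cells (1,000/well) for 4 h; treat with compound and infect with HCVcc-Cre, moi about 0.5. Incubate 44 h, then detect luciferase activity.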
Pf growth 96h: P. falciparum growth inhibition at 96 hour, primary screen for plastid delayed-death inhibitors; P. falciparum luciferase reporter growth, 96 h; Potency, µM (titrated, usually from 28.7 µM), actives largely listed as inhibitors; hit rate 6.9% among 320,000; AID 504834
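P. falciparum expressing integrated firefly luciferase grown in erythrocytes (2% hematocrit, 0.05% parasitemia final) with compounds for 96 hours at 37 C, 5% CO2. Growth inhibition read as loss of luminescence after adding luciferase detection reagent.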
AMA1-RON2 inh: AMA1-RON2 (P. falciparum) interaction inhibition. AlphaScreen AMA1-biotinylated RON2 peptide binding. Potency, µM (doses to about 58.2 µM), most hits filed as inhibitors. hit rate 0.2% among 360,000. AID 720542; note: nearly all actives have a fitted effect of over 45% in size
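AMA1 (3D7) with his tag at 25 nM final met compounds first, then biotinylated RON2 peptide at 25 nM; detection used donor plus acceptor beads, 10 µg/mL apiece, read by AlphaScreen after 30 min at room temperature.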
A number is an active result; i = inactive; ? = inconclusive; nt = no result given; [ ] = another dose, or the depositor's remark. Calls come from the whole dose curve; as a rule, active = well fitted curve in the direction sought with a large enough effect; inconclusive = small, poorly fitted or top-dose-only effect, or another doubt; inactive = no such curve, though single readings can be large; an effect the other way counts as inactive or inconclusive.

SMILES	Pf growth 48h	HCV inhibitor	Pf growth 96h	AMA1-RON2 inh
CC(C)(C)n1ncc2c(=O)n(CC(=O)c3ccccc3)cnc21	i	i	2.08µM	i
CC(NC(=O)C(Cc1ccccc1)=NO)c1ccccc1 (centres undefined)	nt	i	nt	i
CN(C)CCn1c(SCc2ccccc2C#N)nc2c(sc3ccccc32)c1=O	?	i	6.57µM	i
Cn1c(N)c(C(=O)NCc2ccccc2)sc1=S	i	i	i	i
CCN(CC)/C(N)=N/c1nc(C)cc(C)n1	i	i	i	i
COC(=O)C1=C(c2ccc(Cl)c(C(F)(F)F)c2)C[C@@H]2CC[C@H]1N2C(=O)NCCO	?	i	i	i
CC1(C)Cc2c(C#N)c(N3CCN(C(=O)c4ccco4)CC3)nc(Cc3ccccc3)c2CO1	1.7µM	i	i[5.75 µM]	i
Cc1cc(S(=O)(=O)Nc2ccc(C(=O)NCC(c3ccco3)N(C)C)cc2)ccc1F (centres undefined)	?	i	i	i
CCc1ccccc1N(CC(=O)O)S(C)(=O)=O	i	i	14.7µM	i
COc1ccc(CNC(=O)CN(Cc2ccc(F)cc2)C(=O)c2csnn2)cc1	i	i	i	i
Cc1[nH]c2ccccc2c1/C=N/Nc1ccccc1[N+](=O)[O-]	?	?	i[5.75 µM]	32µM
CCOC(=O)C1NN=C(C(=O)c2ccc(C)cc2)C1c1ccc(C)cc1 (centres undefined)	?	i	10.4µM	i
CC(=O)c1ccc(NC(=O)CN2CCN(CC(=O)Nc3ccc(C(C)=O)cc3)CC2)cc1	i	i	i	i
CC1=C(C(=O)OC2CCCC(C)C2)C(c2ccccc2)NC(=O)N1 (centres undefined)	i	i	i	i
O=C(O)C1CCCCN1c1ccccc1[N+](=O)[O-] (centres undefined)	nt	nt	nt	i
COC(=O)c1[nH]c2ccc(C)cc2c1NC(=O)CCN1CCN(Cc2ccc3c(c2)OCO3)CC1	?	20µM	8.28µM	i
Cc1ccccc1-n1c(CNc2ccccc2)nc2ccccc2c1=O	nt	i	nt	i
O=C1COc2ccc(C(=O)NC3CC3)cc2N1	i	i	i	i
CCOC(=O)c1[nH]c2ccc(Br)cc2c1NC(=O)CCN1CCOCC1	i	i	?	i
CC1(C(=O)NS(=O)(=O)Cc2ccccc2C(F)(F)F)CCN1C(=O)Cc1ccccc1 (centres undefined)	nt	nt	nt	i
CCc1cccc(CC)c1-n1c(SCn2nnc3ccccc3c2=O)nnc1-c1cccnc1	nt	i	4.15µM	i
CC(C)C(=O)NC(c1cccc([N+](=O)[O-])c1)c1ccc2cccnc2c1O (centres undefined)	3.7µM	3.98µM	i	i
COc1ccc(-n2nc(C(=O)NCC(=O)NCC3COc4ccccc4O3)c3ccccc3c2=O)cc1 (centres undefined)	?	i	i	i
NC(=O)CCN1CCN(CCOC2Cc3cc(Cl)ccc3Sc3ccccc32)CC1 (centres undefined)	?	11µM	?	i
CCOC(=O)C1=NNC(C(=O)c2ccc(C)cc2)C1c1ccc(OC)cc1 (centres undefined)	11.7µM	i	nt	i

Compound activity from PubChem BioAssay.
